A short description of assay [1]: small molecules captured by biotinylated probe aFSTL3 – biochemical, small-molecule microarray, fluorescence 635/667, stem cell growth factor project, primary screen (AID 1064).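 Further: measures binding of the biotinylated anti-FSTL3 antibody to printed compounds.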 As to conditions: higher = more signal.
Assay [2] in a line: binders from COS7 lysate, DM2A8 probe, primary screen, torsin A project, cell lysate, small-molecule microarray, fluorescence 635/667 (AID 1065). As to conditions: higher = more signal, COS7 lysate expressing mutant human TOR1A.
Assay [3] in a line: small molecules captured by biotinylated probe aFGF2 – biochemical, small-molecule microarray, fluorescence 635/667, stem cell growth factor project, primary screen (AID 1067).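 Further: measures binding of biotinylated aFGF2 protein to printed compounds on slides; z-score merges feature fluorescence and signal-to-noise across triplicate slides.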 The following applies: higher = more signal.
A short description of assay [4]: small molecules captured by biotinylated probe aFGF10 – biochemical, small-molecule microarray, fluorescence 635/667, stem cell growth factor project, primary screen (AID 1071).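 Further: score merges 667 nm spot intensity and signal to noise from triplicate slides.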 The following applies: higher = more signal.
Assay [5] deals with Neurogenic locus notch homolog protein 2 (Homo sapiens) (UniProt Q04721). Put plainly: small molecules binding Notch2 protein – biochemical, small-molecule microarray, 635 nm fluorescence, stem cell growth factors, primary screen (AID 1073). As to conditions: higher = more signal.
Assay [6] concerns the target Pro-neuregulin-1, membrane-bound isoform (Homo sapiens) (UniProt Q02297). Put plainly: small molecules binding neuregulin-1 protein – biochemical, small-molecule microarray, fluorescence 635/667, psychiatric disease protein project, primary screen (AID 1075).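 Further: score combines 667 nm spot fluorescence with signal to noise.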 The following applies: NRG1 binding, 635 nm fluorescence, higher = more signal.
Assay [7] has as its system Neuregulin-1 EGF-like domain. Kind of assay: small molecules binding NRG1 EGF domain – biochemical, small-molecule microarray, 635 nm fluorescence, primary screen (AID 1081).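 Further: binding of the protein to compounds printed on small-molecule microarray slides.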 As to conditions: higher = more signal.
Assay [8] is described as follows: FRG1 expression reporter modulators in myotubes – cell-based, C2C12 myotubes, firefly/Renilla luciferase, luminescence, FRG1 inhibition for FSHD, primary screen (AID 1084). As to conditions: FRG1 promoter luciferase, higher = more signal, called active from +8 up or from −8 down.
The nature of assay [9]: small molecules captured by biotinylated probe aFST – biochemical, small-molecule microarray, fluorescence 635/667, stem cell growth factor project, primary screen (AID 1086).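 Further: score merges 667 nm fluorescence with signal-to-noise of each printed compound spot.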 As to conditions: higher = more signal.
Assay [10] is described as follows: binders of probe aHhip on microarray, primary screen, stem cell growth factor project, biochemical, small-molecule microarray, fluorescence 635/667 (AID 1087).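 Further: score merges spot fluorescence at 667nm with spot signal to noise ratio.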 As to conditions: higher = more signal.

Calls of active or inactive are those of the source.

Neurogenic locus notch homolog protein 2 (Homo sapiens), sequence (Q04721 whole entry, looked up, canonical isoform): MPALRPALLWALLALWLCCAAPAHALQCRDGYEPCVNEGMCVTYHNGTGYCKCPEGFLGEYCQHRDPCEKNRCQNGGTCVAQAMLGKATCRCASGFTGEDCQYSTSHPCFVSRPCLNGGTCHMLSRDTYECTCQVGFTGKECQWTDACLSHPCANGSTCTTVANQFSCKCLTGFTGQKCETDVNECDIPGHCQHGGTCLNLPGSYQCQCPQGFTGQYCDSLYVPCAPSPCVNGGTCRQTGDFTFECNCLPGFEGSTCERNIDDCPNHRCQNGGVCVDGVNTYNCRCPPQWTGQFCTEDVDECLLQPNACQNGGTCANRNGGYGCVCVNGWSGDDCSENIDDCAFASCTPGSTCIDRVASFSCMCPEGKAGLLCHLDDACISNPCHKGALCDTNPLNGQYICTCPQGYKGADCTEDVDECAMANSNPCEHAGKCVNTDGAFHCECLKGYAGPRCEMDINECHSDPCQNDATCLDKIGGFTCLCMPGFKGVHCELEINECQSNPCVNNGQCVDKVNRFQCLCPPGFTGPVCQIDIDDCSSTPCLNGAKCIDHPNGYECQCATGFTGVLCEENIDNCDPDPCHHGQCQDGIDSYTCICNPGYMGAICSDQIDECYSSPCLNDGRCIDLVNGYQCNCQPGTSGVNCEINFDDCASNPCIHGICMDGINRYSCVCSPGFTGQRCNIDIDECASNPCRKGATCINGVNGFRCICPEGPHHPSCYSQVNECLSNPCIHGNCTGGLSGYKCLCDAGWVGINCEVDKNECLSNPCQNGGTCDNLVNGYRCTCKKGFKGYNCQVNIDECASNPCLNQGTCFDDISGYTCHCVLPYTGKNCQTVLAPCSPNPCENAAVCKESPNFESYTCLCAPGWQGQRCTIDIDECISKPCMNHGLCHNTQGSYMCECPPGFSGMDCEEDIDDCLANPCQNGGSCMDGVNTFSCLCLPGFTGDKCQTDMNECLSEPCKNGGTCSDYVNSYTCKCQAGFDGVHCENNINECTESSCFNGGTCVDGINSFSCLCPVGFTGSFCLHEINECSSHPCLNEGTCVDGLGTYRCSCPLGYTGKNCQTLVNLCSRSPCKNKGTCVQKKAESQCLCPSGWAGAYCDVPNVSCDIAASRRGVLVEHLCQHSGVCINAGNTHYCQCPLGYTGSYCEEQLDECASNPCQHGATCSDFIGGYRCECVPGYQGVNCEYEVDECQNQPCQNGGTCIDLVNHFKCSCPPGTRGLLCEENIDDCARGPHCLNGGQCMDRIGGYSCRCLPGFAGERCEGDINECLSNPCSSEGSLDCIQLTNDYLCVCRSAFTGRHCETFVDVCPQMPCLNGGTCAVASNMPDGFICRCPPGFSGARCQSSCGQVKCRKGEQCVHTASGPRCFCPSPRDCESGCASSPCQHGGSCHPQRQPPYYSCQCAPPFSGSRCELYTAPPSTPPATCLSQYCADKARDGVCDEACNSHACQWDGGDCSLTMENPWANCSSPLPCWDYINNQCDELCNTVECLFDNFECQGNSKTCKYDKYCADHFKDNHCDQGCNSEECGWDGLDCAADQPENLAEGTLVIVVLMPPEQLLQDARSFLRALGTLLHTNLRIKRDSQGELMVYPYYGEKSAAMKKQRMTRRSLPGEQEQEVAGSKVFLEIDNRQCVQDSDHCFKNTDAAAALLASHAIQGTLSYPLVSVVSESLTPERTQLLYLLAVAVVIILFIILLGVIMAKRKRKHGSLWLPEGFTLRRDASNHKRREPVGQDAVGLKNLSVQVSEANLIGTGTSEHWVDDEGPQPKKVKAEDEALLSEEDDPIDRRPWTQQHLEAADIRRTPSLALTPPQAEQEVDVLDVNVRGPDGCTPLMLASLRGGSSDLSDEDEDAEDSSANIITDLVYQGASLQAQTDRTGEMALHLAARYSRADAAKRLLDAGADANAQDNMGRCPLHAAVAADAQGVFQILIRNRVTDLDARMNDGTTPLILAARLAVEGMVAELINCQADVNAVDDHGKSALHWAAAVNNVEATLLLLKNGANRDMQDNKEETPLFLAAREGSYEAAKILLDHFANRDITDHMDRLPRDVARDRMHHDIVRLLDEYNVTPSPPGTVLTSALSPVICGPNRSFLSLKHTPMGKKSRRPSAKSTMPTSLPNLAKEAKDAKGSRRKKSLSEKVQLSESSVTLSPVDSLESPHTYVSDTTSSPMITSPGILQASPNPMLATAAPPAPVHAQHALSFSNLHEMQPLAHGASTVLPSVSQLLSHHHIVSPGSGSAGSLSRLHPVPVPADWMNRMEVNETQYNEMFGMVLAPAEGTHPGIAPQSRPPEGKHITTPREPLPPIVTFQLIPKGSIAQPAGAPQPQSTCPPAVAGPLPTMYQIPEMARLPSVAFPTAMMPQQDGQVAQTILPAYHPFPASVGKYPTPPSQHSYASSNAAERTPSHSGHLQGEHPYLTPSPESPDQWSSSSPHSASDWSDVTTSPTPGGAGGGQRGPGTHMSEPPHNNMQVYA
Pro-neuregulin-1, membrane-bound isoform (Homo sapiens), sequence (Q02297 whole entry, looked up, the tested form may be a part, canonical isoform): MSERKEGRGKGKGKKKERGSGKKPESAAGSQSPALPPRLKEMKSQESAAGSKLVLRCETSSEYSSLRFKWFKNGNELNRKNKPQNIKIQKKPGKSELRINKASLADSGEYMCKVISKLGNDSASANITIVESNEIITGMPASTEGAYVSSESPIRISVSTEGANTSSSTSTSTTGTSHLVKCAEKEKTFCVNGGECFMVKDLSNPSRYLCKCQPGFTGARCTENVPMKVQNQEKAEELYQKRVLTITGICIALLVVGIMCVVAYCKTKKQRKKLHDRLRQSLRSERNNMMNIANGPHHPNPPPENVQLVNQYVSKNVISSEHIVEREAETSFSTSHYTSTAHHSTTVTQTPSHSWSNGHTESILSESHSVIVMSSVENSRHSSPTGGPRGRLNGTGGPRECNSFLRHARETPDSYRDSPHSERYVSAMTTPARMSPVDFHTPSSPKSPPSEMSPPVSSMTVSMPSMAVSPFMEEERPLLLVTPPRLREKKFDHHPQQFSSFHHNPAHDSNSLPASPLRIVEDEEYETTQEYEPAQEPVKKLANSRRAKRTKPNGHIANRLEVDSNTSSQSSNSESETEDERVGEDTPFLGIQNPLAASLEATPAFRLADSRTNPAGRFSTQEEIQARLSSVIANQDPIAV

For `CC(CCC(=O)OC[C@H]1O[C@H](C#Cc2ccccc2)C=C[C@@H]1Oc1ccc(C)cc1)=NOC(C)CN1CCCCc2nc(C)c(C)cc21` (stereo not given in full), the composite z-score was -0.172 in assay [1]; -0.116 in [2]; -0.211 in assay [3]; -0.12 in assay [4]; -0.565 in [5]; 0.904 in assay [6]. In addition, the composite z-score in [7] was -0.491; in [9] it was -0.697; in assay [10], -0.143. Also, the z-score in assay [8] is 0.49 (inactive).
Consider `CC(=O)OC[C@H]1O[C@@H](ON=C(C)CCC(=O)OC[C@H]2O[C@H](C#Cc3ccccc3)C=C[C@@H]2Oc2ccc(C)cc2)[C@H](OC(C)=O)[C@@H](OC(C)=O)[C@@H]1OC(C)=O`, for which the composite z-score in assay [1] is -0.65; in [2] it was 0.745; in assay [3], 0.0309; in assay [4], 1.12; in [5], 0.951; in assay [6], 0.51. The values for the composite z-score in assay [7], in assay [9] and in assay [10] were 0.938, 0.31 and -0.0994, respectively. Also, the z-score in assay [8] was 0.66 (inactive).
As to `CC(=O)OC[C@H]1O[C@H](CC=NOC[C@@H](O)[C@H]2O[C@@H]3OC(C)(C)O[C@@H]3[C@H]2O)C=C[C@@H]1OC(C)=O`, the composite z-score in assay [1] was -0.373; in [2], -0.487; in assay [3], 0.138; in assay [4], 0.416; in assay [5] it was 1.04; in assay [6], 0.758. The values for the composite z-score in assay [7], in assay [9] and in [10] were 1.13, 0.265 and -0.0844, respectively. In [8], the z-score is -0.008 (inactive).
As to `COC(=O)C1=C(C)N(Cc2ccccc2)C2=C3C(=O)OCC[C@@H]3[C@@](O)(C(=O)OC)C(=O)N2[C@@H]1c1ccccc1`, the composite z-score in [1] is -0.69; in assay [2], -0.0402; in [3], -0.118; in assay [4], 0.495; in assay [5], 0.346; in [6], -0.143. The composite z-score in [7] was 0.0271; in assay [9], -0.0464; in [10] it was 0.0139. The z-score in assay [8] was 0.245 (inactive).
As for `CCOC(=O)NN=C1C[C@@H](O)[C@@H](O)[C@@H]2[C@@H]3C(=O)N(C[C@@H]4CCCO4)C(=O)[C@@H]3CC[C@H]12`, the composite z-score in assay [1] was -0.548; in assay [2], -0.274; in assay [3] it was -0.0217; in assay [4] it was 0.217; in [5], 0.701; in assay [6] it was 0.203. Further, the results for the composite z-score in assay [7], in [9] and in assay [10] were 0.34, -0.0482 and -0.143, respectively. In [8], the z-score was 0.577 (inactive).
Consider `CCOC(=O)[C@H](CC(C)C)NC(=O)CCC1CC(OC(=O)NCc2ccc3c(c2)OCO3)CC2(CCCC(COC(=O)NCCOc3ccccc3)O2)O1` (stereo not given in full), for which the composite z-score in assay [1] was -0.538; in [2] it was 0.143; in assay [3], -0.11; in [4] it was 0.652; in [5], 1.36; in assay [6], 0.843. Besides, the values for the composite z-score in [7], in assay [9] and in [10] were 0.943, 0.0762 and 0.276, respectively. Moreover, in assay [8], the z-score is 0.929 (inactive).
Turning to `CC(C)=NOC[C@@H](O)[C@H]1O[C@@H]2OC(C)(C)O[C@@H]2[C@H]1O`, the composite z-score in [1] was -0.732; in assay [2] it was 0.97; in [3], 0.197; in assay [4], 0.502; in assay [5], 1.09; in [6], 0.233. The composite z-score in assay [7] is 0.457; in [9], 0.548; in [10], -0.191. The z-score in assay [8] is -0.476 (inactive).
On to `O=C1[C@H]2[C@H]3[C@H](O)[C@H](O)CC(=NO[C@@H]4O[C@H](CO)[C@@H](O)[C@H](O)[C@H]4O)[C@H]3CC[C@H]2C(=O)N1C[C@@H]1CCCO1`, for which the composite z-score was -0.151 in assay [1]; 1.07 in assay [2]; -0.121 in [3]; 0.126 in [4]; 0.57 in assay [5]; -0.506 in [6]. In addition, the composite z-score in assay [7] was -0.744; in [9] it was 0.045; in assay [10], -0.0994. The z-score in [8] was 0.189 (inactive).
Take `C[C@@H]1CC[C@H]2C(=O)N3[C@@H](CC[C@@H](C)[C@@H]3c3ccc(Br)cc3)C(=O)N2[C@H]1c1ccc(Br)cc1`: the composite z-score in assay [1] was -0.241; in assay [2], 0.318; in assay [3] it was -0.131; in assay [4] it was 0.3; in assay [5] it was 0.599; in assay [6], -0.0193. Also, the composite z-score in assay [7] was 0.354; in assay [9], 0.343; in assay [10], -0.173. Further, the z-score in assay [8] is -0.469 (inactive).
On to `O=C1[C@H]2CCn3c(=O)n(-c4ccccc4)c(=O)n3[C@H]2[C@H](O)[C@@H]2O[C@H]12`, for which the composite z-score in assay [1] was -0.561; in assay [2], -0.0619; in assay [3] it was -0.0667; in [4], 0.328; in [5], 0.164; in [6] it was 1.63. The composite z-score in [7] was -0.125; in assay [9] it was -0.0545; in assay [10], -0.305. Further, the z-score in [8] was -0.217 (inactive).
For `CO[C@H]1COC(=O)[C@H](CCSC)NC(=O)CC=C[C@@H](C)[C@H](OC)COC(=O)[C@@H](OCc2ccccc2)C=C[C@@H]1C`, the composite z-score in assay [1] is -0.459; in assay [2] it was 0.633; in assay [3], -0.188; in assay [4] it was 0.227; in assay [5] it was 0.133; in assay [6], -0.388. For the same molecule, the composite z-score was 0.597 in assay [7], -0.276 in [9] and -0.134 in assay [10]. Also, the z-score in assay [8] was 0.306 (inactive).
As for `CCOC(=O)NN=C1C[C@@H](O)[C@@H](O)[C@@H]2[C@@H]3C(=O)N(c4ccc(F)cc4F)C(=O)[C@@H]3CC[C@H]12`, the composite z-score was -0.496 in assay [1]; 0.364 in [2]; -0.0131 in assay [3]; 0.202 in assay [4]; 0.501 in [5]; -0.0227 in assay [6]. Also, the composite z-score in assay [7] was 0.158; in assay [9], 0.411; in assay [10], -0.137. In addition, the z-score in [8] is 0.816 (inactive).

Source of the values: PubChem BioAssay.
